Screens (PubChem BioAssay)
LMP1 NFkB inh = inhibitors of Epstein-Barr LMP1-induced NF-kappaB reporter | LMP1-induced NF-kappaB luciferase reporter cells, luminescence | inhibition, % at 12.5 µM | 0.69% of 350,000 active; in the data active = inhibition above about 41%; inconclusive = no clear call, values can overlap the other calls;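 note: 0% = neutral control wells and 100% = reference inhibitor control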
Peg3 promoter = reduces Peg3 promoter-driven luciferase expression in HeLa | HeLa PEG-Prom luciferase reporter, luminescence, overnight | 1.7% of 360,000 active | inhibition, % at 20 µM;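 active = inhibition of at least 50% at 20 µM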
CF NFkB block = cystic fibrosis NF-kB activation inhibition; KKLEB NF-kB-GFP reporter, PAF-induced, GFP fluorescence overnight; inhibition, % at 5 µM; 0.86% of 360,000 active; AID 588850;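 active = at least 50% inhibition at 5 µM, scaled per plate between neutral and stimulator controls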;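 note: PAF is a Pseudomonas aeruginosa culture filtrate used as stimulus; plate controls were PAF-stimulated DMSO wells for no effect and unstimulated DMSO wells for full effect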
TRPM1 prom inh = MITF TRPM1 promoter inhibition in SK-MEL-5 cells; inhibition, % at 12.5 µM; 0.83% of 330,000 active; SK-MEL-5 TRPM1 promoter luciferase, 24 h;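 active = mean inhibition across replicates of 60% or more, whatever share of single replicates reaches that level; inconclusive = some that reach 60%, reason not given; inactive = mean inhibition across replicates below 60%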
HIF-2a inh = HIF-2a inhibition; 786-0 RCC cells HIF-2a reporter, luciferase luminescence, overnight; inhibition, % at 18.8 µM; 0.72% of 360,000 active;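 active = inhibition of the luminescence signal of 40% or more relative to plate controls, in a single-dose primary screen at 18.75 µM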
KKLEB cytotox = CF airway cell cytotoxicity counter-screen. 0.36% of 360,000 active. activity change (cytotoxicity), % at 5 µM. KKLEB CF airway cells viability, ATPlite luminescence, overnight; stronger effect = lower value; cells stimulated with P. aeruginosa culture filtrate;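 active = corrected activity change at or below -50% at 5 µM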
The depositor's hits bear a star; u = inconclusive; x = no result given. In the library only some 3% were active in any assay of this set; here they are far more common.

SMILES	LMP1 NFkB inh	Peg3 promoter	CF NFkB block	TRPM1 prom inh	HIF-2a inh	KKLEB cytotox
Cc1cccnc1CCNC(=O)c1ccc(OC2CCN(Cc3ccccn3)CC2)cc1	16.6	72.3*	-36.3	18.2	18.8	-1.2
Cc1ccc(C2CC(c3ccccc3)=NN2c2ccc(S(N)(=O)=O)cc2)cc1 (stereo not drawn)	x	11.7	29.5	x	0.9	24.4
CC(C)NC(=O)c1cc(-c2cccs2)nc2ccccc12	-0.3	5.8	-18.0	-9.6	4.6	0.8
O=C(NCCc1ccccc1)C1CCN(S(=O)(=O)N2CCCC2)CC1	-1.3	-4.4	10.7	-1.1	-15.8	-5.2
N#CC(C#N)=NNc1ccc(S(=O)(=O)N2CCCCC2)cc1	19.2	9.9	71.0*	5.0	9.7	-16.6
Cc1cncc(NCc2cccc(Cl)c2)n1	x	-16.5	-11.5	x	-37.0	16.7
CCOC(=O)c1c(NC(=O)COC(=O)/C=C/c2ccco2)sc2c1CC(C)(C)NC2(C)C	5.7	-7.7	-20.3	11.0	-16.8	-20.4
CCN(CC)CCNC(=O)CCc1c(C)nc2c(c(C)nn2-c2ccc(C)c(C)c2)c1C	-27.9	82.1*	7.7	41.7	0.7	-6.4
O=C(O)CCn1c(=O)[nH]c(=O)n(CCC(=O)O)c1=O	4.4	88.9*	2.6	13.3	11.7	0.4
Cc1ccc(NC(=S)NCc2cccs2)cc1	86.6*	-54.9	10.8	-0.4	-80.8	-4.8
O=C(C[C@H]1CC[C@H]2[C@@H](COC[C@H](O)CN2Cc2ccccc2)O1)NCCCN1CCOCC1	x	x	x	x	7.8	x
CCCCC[n+]1ccn(-c2nc3ccccc3nc2[N-]S(=O)(=O)c2ccc(C)cc2)c1	-11.9	20.9	-11.1	9.4	15.9	9.7
Cn1cnc([N+](=O)[O-])c1S(=O)(=O)c1cccc(Cl)c1	-2.1	111.5*	35.6	18.2	35.5	-54.2*
CN(C)CCCNC(=O)c1ccc(Cl)c(S(=O)(=O)N2CCCCCC2)c1	-3.4	90.6*	1.2	-12.7	17.6	1.5
Oc1c(Br)cc(/C=N/Nc2ccc(Cl)nn2)cc1Br	-2.1	-2.7	-20.4	2.1	21.6	29.5
Cc1nn(-c2ccccc2)c(N2CCCC2)c1/C=N/NC(=O)c1cc(-c2cccs2)nc2ccccc12	4.7	36.4	22.4	4.6	20.9	-13.5
CC(=NNC(=S)N1CCN(c2ccccn2)CC1)c1nccs1	74.3*	24.2	65.5*	x	-129.4	5.8
Cc1ccc(NC(=O)CSc2nnc(-c3ccc(S(=O)(=O)N4CCCC4)cc3)o2)cc1C	-4.1	60.1*	-3.5	14.1	5.6	4.1
CCOC(=O)N1C/C(=C\c2ccccc2)C(=O)/C(=C/c2ccccc2)C1	-49.0	112.0*	88.7*	104.3*	94.6*	-10.4
Cc1ccc([C@H]2C[C@@H](n3cc(COC(=O)c4ccccc4)nn3)[C@H](O)CN2C(=O)C2CCCCC2)cc1	-7.2	14.0	-30.7	x	11.9	3.9
O=[N+]([O-])c1ccc(/C=N/N=C/c2ccc([N+](=O)[O-])o2)o1	-17.1	104.9*	82.8*	87.0*	23.1	-46.8
Cc1cccc(CN2C(=O)[C@@H]3Cc4c([nH]c5ccccc45)C(C)(C)N3C2=O)c1	5.5	35.2	16.6	-2.7	5.6	-2.6
O=C(O)c1ccc(/C=N/NC(=O)c2cc(-c3cccs3)nc3ccccc23)cc1	-1.7	65.0*	2.3	-6.2	-13.6	-8.2
CN=c1scc(-c2ccc(F)cc2)n1/N=C/c1ccc(O)c(O)c1	8.7	15.9	13.3	68.4*	-103.3	-26.8
O=C(c1ccc([N+](=O)[O-])s1)N1CCCc2ccccc21	-7.5	-6.9	4.7	70.5*	-14.6	-6.2
SMILES	LMP1 NFkB inh	Peg3 promoter	CF NFkB block	TRPM1 prom inh	HIF-2a inh	KKLEB cytotox
CCc1ccc(OCC(O)CN2CCC(CN3C(=O)c4cccc5cccc(c45)C3=O)CC2)cc1 (stereo not drawn)	2.8	108.6*	22.7	57.2	27.1	-28.5
COc1cccc(-c2cc(NC=O)c3ncc(-c4ccc(OC)c(OC)c4)n3c2)c1	x	48.9	34.3	x	-74.6	-22.1
O=C(Nc1ccccc1O)c1ccc(NS(=O)(=O)c2cccc3cccnc23)cc1	47.1*	4.0	-118.9	39.7	-473.7	10.2
COc1ccc(CNC(=O)Nc2ccc3c(c2)c(=O)n(C)n3Cc2cccc(C(F)(F)F)c2)cc1	x	-1.1	-1.9	x	9.4	-2.1
CCC(=O)OCC(=O)N=c1sccn1Cc1ccc(C)cc1	1.1	-1.2	3.2	6.9	3.9	7.2
COCCN1C(=O)CSCC1(C)C(=O)Nc1c(C)cccc1C (stereo not drawn)	x	x	x	x	-1.1	x
COC(=O)[C@]12CCCCC=C1N(CCc1ccc(OC)c(OC)c1)C(=O)[C@H](CC(=O)NCCCN1CCCC1=O)C2	x	x	x	x	-0.8	x
CN(C)S(=O)(=O)c1ccc(C(=O)NCC2CC2(Cl)Cl)cc1 (stereo not drawn)	43.3*	0.7	-6.7	-2.4	14.8	-4.3
CC(C)(C)c1ccc(C(=O)NCc2nnc(SCC(=O)N3CCCC3)o2)cc1	-3.4	-3.1	-6.3	x	-7.3	0.5
O=C(CCCN1C(=O)/C(=C/c2ccccc2Cl)SC1=S)Nc1ccccn1	16.7	15.6	12.1	13.1	79.5*	-7.4
COc1ccc(C)cc1Nc1n[n+](C)c(-c2c3ccccc3cc3ccccc23)s1	-2.8	-6.4	5.1	-24.3	-24.8	1.6
CCC(CC)C(=O)N(C)c1c(C)nc2c(OCc3ccc(Cl)cc3Cl)cccn12	x	24.9	-42.0	x	-24.2	-8.5
CCOc1cc(C(=O)N2CCC(CC3CC(c4ccc(Cl)cc4)=NO3)(C(=O)NCC3CCCCC3)CC2)cc(OCC)c1OCC (stereo not drawn)	15.8	1.6	7.7	17.9	-0.9	-23.5
C[C@]12CCC(=O)C=C1CC[C@@H]1[C@@H]2[C@@H](O)C[C@@]2(C)[C@H]1CC[C@]2(O)C(=O)CO	2.8	-5.3	72.7*	-11.4	29.9	2.7
CCNC(=O)C1(C)CCCN(C(=O)c2cccnc2Oc2ccccc2)C1 (stereo not drawn)	x	8.8	-11.2	x	6.1	4.5
C/C(=N\NC(=O)c1cccc2ccccc12)c1ccccn1	34.0	-16.1	-32.1	76.1*	-57.8	4.0
Cc1ccc(-c2nn(CC(=O)NCc3cc(-c4nn(C)c(=O)c5ccccc45)ccc3C)c(=O)c3ccccc23)cc1	-11.9	70.5*	0.0	82.3*	1.6	7.7
CN(c1ccccc1)S(=O)(=O)c1cccc(NC(=O)c2ccc(Cl)c([N+](=O)[O-])c2)c1	3.5	93.3*	1.9	25.1	0.3	7.3
